ATP content data for 37 molecules are collected here from the supplement of paper PMC4206467.

In the experiment the test system is Perkinsus marinus PRA240. Put plainly: ATP content (proliferation) relative to DMSO control; higher = more parasite growth (less inhibition). Conditions: 20 µM; 4 days. As for the experimental part: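 Perkinsus marinus PRA240 trophozoites (2-5x10^6 cells/ml, 100 µl, 96-well) were exposed once to MMV Malaria Box compounds at 20 µM (0.1% DMSO) in triplicate. ATP content (ATPlite bioluminescence) was read at day 4 post-exposure and normalised to DMSO + cells control wells (100% activity). Compounds were identified by joining plate and well to the Malaria Box list.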
`O=C(Nc1ccc(-c2nc3cc4ccccc4cc3[nH]2)cc1)c1cccc(Br)c1`: the ATP content came to 124%.

Molecule `O=C(Nc1nc(-c2ccccn2)cs1)c1ccccc1Br` returned an ATP content of 8.72%.

With `Nc1ccc(-c2nc3cc(Cc4ccc5[nH]c(-c6ccc(N)cc6)nc5c4)ccc3[nH]2)cc1`, the ATP content worked out at 135%.

Take `O=C(NC1CCN(Cc2ccccc2)CC1)c1cc(C(=O)NC2CCN(Cc3ccccc3)CC2)cc(C(=O)NC2CCN(Cc3ccccc3)CC2)c1`: the ATP content stood at 90.4%.

The molecule `CCn1nc(-c2ccc(C(=O)OC)cc2)nc2c(=O)n(C)c(=O)nc1-2` displayed an ATP content of 1.37%.

Take `Cc1ccnc(NC(c2cccc(OCc3ccccc3)c2)c2ccc3cccnc3c2O)c1` (configuration not stated): the ATP content stood at 57.2%.

`CN1CCN(c2ncnc3c2[nH]c2ccc(Cl)cc23)CC1`: the ATP content is 111%.

For `CCCN(CCC)CCCNC(=O)c1cc2c(-c3ccc(OC)c(OC)c3)nn(C)c2s1`, the ATP content was 80.3%.

For `COc1cccc(C2(C)Nc3ccccc3-c3nc4ccccc4n32)c1` (configuration not stated), the ATP content stood at 144%.

Take `CCCCc1c(CCC)c(=N)c2ccccc2n1C`: the ATP content is 95.4%.

Regarding `CCCCc1c(C)nc2c(OC)cccc2c1O`, the ATP content was 37.3%.

The molecule `c1ccc(C2=Nc3ccccc3N=C(c3ccccc3)c3ccccc32)cc1` gave an ATP content of 117%.

Take `O=C(Nc1ccccc1O)c1ccc(-c2ccc(Cl)cc2Cl)o1`: the ATP content turned out to be 82.5%.

`COc1ccc(C(=O)Nc2ccc3nc(N4CCCCC4)cc(C)c3c2)cc1OC` showed an ATP content of 101%.

Regarding `CCOc1cccc(C(=O)Nc2ccc(-c3nc4ccccc4[nH]3)cc2)c1`, the ATP content was found to be 143%.

`CCn1c2c(c(=N)c3c1CCC3)CCCC2` yielded an ATP content of 96.7%.

`CC(NCc1ccccc1)c1cc(Cl)ccc1O` (configuration not stated) had an ATP content of 85.9%.

As to `Cc1sc(NC(=O)c2ccco2)c(C(c2cccnc2)N2CCC(Cc3ccccc3)CC2)c1C` (configuration not stated), the ATP content worked out at 48.5%.

Molecule `COc1cccc(Cn2c(Oc3ccccc3)nc3c2c(=O)n(C)c(=O)n3C)c1` came in with an ATP content of 106%.

In turn, `O=C(NC1CCN(Cc2ccccc2)CC1)c1cc(-c2cccnc2)nc2ccc(Cl)cc12` registered an ATP content of 137%.

`O=C(NCc1ccco1)C1CCN(S(=O)(=O)c2ccc(Cl)cc2)CC1` displayed an ATP content of 89.8%.

For the molecule `CCOC(=O)c1cnc2c(C)cccc2c1Nc1ccc(C(C)=O)cc1`, the ATP content was found to be 122%.

On to `CN(C)c1ccc(N=Cc2ccc(N3CCOCC3)cc2)cc1`, for which the ATP content was 108%.

Regarding `Cc1ccc(Nc2nc(N)c3ccccc3n2)cc1Cl`, the ATP content worked out at 4.69%.

`CCOc1ccc(Nc2c3ccccc3nc3ccccc23)cc1` registered an ATP content of 159%.

`CCN(CC)CCNc1ccnc2cc3ccccc3cc12` showed an ATP content of 107%.

Molecule `CCCCCCC(O)(c1ccc(F)cc1)C(CN1CCOCC1)c1ccccc1` (configuration not stated) showed an ATP content of 127%.

As to `Cc1nc2ccccc2c(O)c1CC=C(Cl)Cl`, the ATP content worked out at 50.4%.

Molecule `CCOC(=O)c1cnc2ccc(OC)cc2c1NCc1ccccc1` showed an ATP content of 69.3%.

As for `C=CCc1c(C)nc2ccccc2c1O`, the ATP content turned out to be 48%.

As to `Cc1ccc(-c2nc3ccccc3o2)cc1NCc1cc(Cc2ccccc2)ccc1O`, the ATP content came to 77.3%.

In turn, `COc1ccc(C(=O)C2CC2c2ccc(Cl)cc2)cc1` (configuration not stated) yielded an ATP content of 199%.

As to `Cc1ccc(F)cc1NC(=O)c1cc(Cl)ccc1Nc1ccccc1`, the ATP content came out at 113%.

On to `CCCCNCC(O)(c1ccc(Cl)cc1)c1ccc(Cl)cc1`, for which the ATP content was 103%.

Molecule `CC1CC(C)CN(C(=O)c2ccc(Cl)cc2Cl)C1` (configuration not stated) yielded an ATP content of 135%.

`COc1ccc(CCN2C(=O)c3[nH]nc(-c4cc(Cl)c(C)cc4O)c3C2c2ccccc2F)cc1` (configuration not stated) came in with an ATP content of 91.4%.

`CN(C)c1ccc(-c2nc3cc(N)ccc3[nH]2)cc1` had an ATP content of 0.856%.
